# Experimental data from PubChem BioAssay AID1159580 (chemical genetic matrix, 2015).
# Several values for one entry are separate records, joined by “and”; a condition that tells them apart may be missing. Equal entries are not always repeated. The campaign covered roughly 5,500 compounds. About 2,000 (36%) were called active. Not shown: some 18% with an inconclusive outcome. The list shows a part of the results. Values without a mark were called inactive. Rule as the data show it: active = normalized growth mostly below about 0.91 (no sharp cut-off); inconclusive = no clear call, values can overlap the other calls; inactive = mostly above about 0.92.
# Test: chemical genetic growth profiling, strain panel (AID 1159580);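 also: tested at 20 µM; growth read once vehicle control cultures reached saturation at 30 °C; 1 = growth at the plate median or of vehicle wells; lower values mean less growth of the strain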
# Conditions: growth OD
smiles,measurement,setting,value
COc1cccc(-c2cc(=O)c3cc(OC)ccc3o2)c1,normalized growth,"S. cerevisiae deletion strains, locus YAL013W, strain DEP1, hits give low values",0.993
same,normalized growth,"S. cerevisiae deletion strains, locus YBR021W, strain FUR4, hits give low values",0.816 (active)
same,normalized growth,"S. cerevisiae deletion strains, locus YBR229C, strain ROT2, hits give low values",0.992
same,normalized growth,"S. cerevisiae deletion strains, locus YCL029C, strain bik1, hits give low values",1.1 [resistant] (active)
same,normalized growth,"S. cerevisiae deletion strains, locus YDL035C, strain GPR1, hits give low values",0.98
same,normalized growth,"S. cerevisiae deletion strains, locus YDL074C, strain BRE1, hits give low values",0.914
same,normalized growth,"S. cerevisiae deletion strains, locus YDL101C, strain DUN1, hits give low values",0.983
same,normalized growth,"S. cerevisiae deletion strains, locus YDL134C, strain PPH21, hits give low values",0.95
same,normalized growth,"S. cerevisiae deletion strains, locus YDL185W, strain tfp1, hits give low values",1.09
same,normalized growth,"S. cerevisiae deletion strains, locus YDL192W, strain arf1, hits give low values",1.04
same,normalized growth,"S. cerevisiae deletion strains, locus YDR101C, strain arx1, hits give low values",1.13 [resistant] (active)
same,normalized growth,"S. cerevisiae deletion strains, locus YDR150W, strain NUM1, hits give low values",1
same,normalized growth,"S. cerevisiae deletion strains, locus YDR162C, strain NBP2, hits give low values",0.968
same,normalized growth,"S. cerevisiae deletion strains, locus YDR318W, strain mcm21, hits give low values",1.05
same,normalized growth,"S. cerevisiae deletion strains, locus YDR388W, hits give low values",1.03
same,normalized growth,"S. cerevisiae deletion strains, locus YDR502C, strain sam2, hits give low values",1.14 [resistant] (active)
same,normalized growth,"S. cerevisiae deletion strains, locus YEL061C, strain CIN8, hits give low values",0.979
same,normalized growth,"S. cerevisiae deletion strains, locus YER155C, strain BEM2, hits give low values",1.07
same,normalized growth,"S. cerevisiae deletion strains, locus YER167W, strain BCK2, hits give low values",0.993
same,normalized growth,"S. cerevisiae deletion strains, locus YGL078C, strain dbp3, hits give low values",1.07
same,normalized growth,"S. cerevisiae deletion strains, locus YGL086W, strain mad1, hits give low values",1
same,normalized growth,"S. cerevisiae deletion strains, locus YGL248W, strain PDE1, hits give low values",0.944
same,normalized growth,"S. cerevisiae deletion strains, locus YGR135W, strain pre9, hits give low values",1.07
same,normalized growth,"S. cerevisiae deletion strains, locus YGR229C, strain SMI1, hits give low values",0.858
same,normalized growth,"S. cerevisiae deletion strains, locus YGR252W, strain gcn5, hits give low values",0.981
same,normalized growth,"S. cerevisiae deletion strains, locus YHR030C, strain SLT2, hits give low values",0.958 and 0.966
same,normalized growth,"S. cerevisiae deletion strains, locus YHR079C, strain IRE1 (second series), hits give low values",0.987
same,normalized growth,"S. cerevisiae deletion strains, locus YHR079C, strain IRE1, hits give low values",0.967
same,normalized growth,"S. cerevisiae deletion strains, locus YHR094C, strain hxt1, hits give low values",1.18 [resistant] (active)
same,normalized growth,"S. cerevisiae deletion strains, locus YHR129C, strain ARP1, hits give low values",0.98
same,normalized growth,"S. cerevisiae deletion strains, locus YHR200W, strain rpn10, hits give low values",1.14 [resistant] (active)
same,normalized growth,"S. cerevisiae deletion strains, locus YIL066C, strain RNR3, hits give low values",0.94
same,normalized growth,"S. cerevisiae deletion strains, locus YIL073C, strain SPO22, hits give low values",0.945
same,normalized growth,"S. cerevisiae deletion strains, locus YIL125W, strain kgd1, hits give low values",1.05
same,normalized growth,"S. cerevisiae deletion strains, locus YIR030C, strain dcg1, hits give low values",1.12 [resistant] (active)
same,normalized growth,"S. cerevisiae deletion strains, locus YJL095W, strain BCK1, hits give low values",0.857 and 0.963
same,normalized growth,"S. cerevisiae deletion strains, locus YJL134W, strain LCB3, hits give low values",1.01
same,normalized growth,"S. cerevisiae deletion strains, locus YJL168C, strain set2, hits give low values",1.1 [resistant] (active)
same,normalized growth,"S. cerevisiae deletion strains, locus YJL187C, strain SWE1 (second series), hits give low values",0.954
same,normalized growth,"S. cerevisiae deletion strains, locus YJR043C, strain POL32, hits give low values",0.93
same,normalized growth,"S. cerevisiae deletion strains, locus YJR066W, strain TOR1, hits give low values",0.916
same,normalized growth,"S. cerevisiae deletion strains, locus YJR075W, strain HOC1, hits give low values",0.959
same,normalized growth,"S. cerevisiae deletion strains, locus YKL009W, strain mrt4, hits give low values",0.713 (active)
same,normalized growth,"S. cerevisiae deletion strains, locus YKL068W, hits give low values",1.02
same,normalized growth,"S. cerevisiae deletion strains, locus YKL085W, strain MDH1 (second series), hits give low values",1.03
same,normalized growth,"S. cerevisiae deletion strains, locus YKL085W, strain MDH1, hits give low values",1.03
same,normalized growth,"S. cerevisiae deletion strains, locus YKL190W, strain CNB1, hits give low values",1.01
same,normalized growth,"S. cerevisiae deletion strains, locus YKR001C, strain vps1, hits give low values",0.998
same,normalized growth,"S. cerevisiae deletion strains, locus YLR039C, strain RIC1, hits give low values",0.995
same,normalized growth,"S. cerevisiae deletion strains, locus YLR058C, strain SHM2, hits give low values",0.968
same,normalized growth,"S. cerevisiae deletion strains, locus YLR102C, strain apc9, hits give low values",1.03
same,normalized growth,"S. cerevisiae deletion strains, locus YLR113W, strain HOG1, hits give low values",0.983
same,normalized growth,"S. cerevisiae deletion strains, locus YLR262C, strain YPT6, hits give low values",1.06
same,normalized growth,"S. cerevisiae deletion strains, locus YLR268W, strain sec22, hits give low values",1.07
same,normalized growth,"S. cerevisiae deletion strains, locus YLR330W, strain CHS5, hits give low values",0.952
same,normalized growth,"S. cerevisiae deletion strains, locus YLR342W, strain FKS1 (second series), hits give low values",0.891
same,normalized growth,"S. cerevisiae deletion strains, locus YLR371W, strain rom2, hits give low values",1.11 [resistant] (active)
same,normalized growth,"S. cerevisiae deletion strains, locus YLR418C, strain cdc73, hits give low values",0.895
same,normalized growth,"S. cerevisiae deletion strains, locus YML016C, strain PPZ1, hits give low values",0.987
same,normalized growth,"S. cerevisiae deletion strains, locus YML032C, strain rad52, hits give low values",0.934
same,normalized growth,"S. cerevisiae deletion strains, locus YML124C, strain tub3, hits give low values",1.04
same,normalized growth,"S. cerevisiae deletion strains, locus YMR078C, strain ctf18, hits give low values",1.06
same,normalized growth,"S. cerevisiae deletion strains, locus YMR223W, strain ubp8, hits give low values",1.09
same,normalized growth,"S. cerevisiae deletion strains, locus YMR263W, strain SAP30, hits give low values",0.935
same,normalized growth,"S. cerevisiae deletion strains, locus YMR307W, strain GAS1, hits give low values",0.969
same,normalized growth,"S. cerevisiae deletion strains, locus YNL067W, strain RPL9B, hits give low values",0.946
same,normalized growth,"S. cerevisiae deletion strains, locus YNL128W, strain TEP1, hits give low values",0.99
same,normalized growth,"S. cerevisiae deletion strains, locus YNL183C, strain NPR1, hits give low values",0.96
same,normalized growth,"S. cerevisiae deletion strains, locus YNL233W, strain BNI4, hits give low values",0.889
same,normalized growth,"S. cerevisiae deletion strains, locus YNL250W, strain rad50, hits give low values",1.05
same,normalized growth,"S. cerevisiae deletion strains, locus YNL271C, strain bni1, hits give low values",1.17 [resistant] (active)
same,normalized growth,"S. cerevisiae deletion strains, locus YNL298W, strain CLA4, hits give low values",0.992
same,normalized growth,"S. cerevisiae deletion strains, locus YNL307C, strain MCK1, hits give low values",1.14 [resistant] (active)
same,normalized growth,"S. cerevisiae deletion strains, locus YNL322C, strain KRE1, hits give low values",0.999
same,normalized growth,"S. cerevisiae deletion strains, locus YNR052C, strain pop2, hits give low values",1.03
same,normalized growth,"S. cerevisiae deletion strains, locus YOL006C, strain TOP1, hits give low values",0.723
same,normalized growth,"S. cerevisiae deletion strains, locus YOL012C, strain htz1",0.822
same,normalized growth,"S. cerevisiae deletion strains, locus YOL147C, strain pex11, hits give low values",0.969
same,normalized growth,"S. cerevisiae deletion strains, locus YOR061W, strain CKA2, hits give low values",1
same,normalized growth,"S. cerevisiae deletion strains, locus YOR069W, strain VPS5, hits give low values",1
same,normalized growth,"S. cerevisiae deletion strains, locus YOR136W, strain idh2, hits give low values",1.18 [resistant] (active)
same,normalized growth,"S. cerevisiae deletion strains, locus YOR184W, strain ser1, hits give low values",1.14 [resistant] (active)
same,normalized growth,"S. cerevisiae deletion strains, locus YOR231W, strain MKK1, hits give low values",0.977
same,normalized growth,"S. cerevisiae deletion strains, locus YOR316C, strain cot1, hits give low values",1.12 [resistant] (active)
same,normalized growth,"S. cerevisiae deletion strains, locus YPL256C, strain CLN2, hits give low values",0.982
same,normalized growth,"S. cerevisiae deletion strains, locus YPR119W, strain clb2, hits give low values",1.11 [resistant] (active)
same,normalized growth,"S. cerevisiae deletion strains, locus YPR141C, strain kar3, hits give low values",1.07
same,normalized growth,"S. cerevisiae deletion strains, locus YPR163C, strain tif3, hits give low values",1.07
same,normalized growth,"S. cerevisiae deletion strains, locus YPR167C, strain met16, hits give low values",1.08 [resistant] (active)
same,normalized growth,"S. cerevisiae deletion strains, strain wtn01, hits give low values",1.09
same,normalized growth,"S. cerevisiae strains, strain wild type, hits give low values",0.972
